From PubChem BioAssay (NCI)
Where “and” joins values, the source holds several entries; their conditions need not be identical. Equal values may be shown once. Compounds without any hit were thinned out: in the full panel of roughly 83,000, 20% have a hit.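 Single-concentration screen, 48 h exposure, 96-well plates. Endpoint: percent growth. Below 10 = active.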 Calls of active or inactive are those of the source.

Experiments:
Experiment in all cases: NCI-60 one-dose screen, 48 h (100 = growth as untreated, 0 = no growth, -100 = all killed)
Details in all cases: 10 µM unless noted
NCI-H23 lung = system: NCI-H23 lung
NCI-H226 lung = system: NCI-H226 lung
NCI-H322M lung = system: NCI-H322M lung
HOP-62 NSCLC = system: HOP-62 NSCLC
NCI-H460 lung = system: NCI-H460 lung
HOP-92 NSCLC = system: HOP-92 NSCLC
A549/ATCC NSCLC = system: A549/ATCC NSCLC
786-0 renal = system: 786-0 renal
COLO 205 colon = system: COLO 205 colon
NCI-H522 lung = system: NCI-H522 lung

Measured: growth

CC1(CO)CCCC1NCCNC1CCCC1(C)CO (configuration not stated)
inactive: NCI-H23 lung 109% and 107% | NCI-H226 lung 99.5% and 102% | NCI-H322M lung 139% and 98.2% | HOP-62 NSCLC 109% and 100% | NCI-H460 lung 104% and 112% | HOP-92 NSCLC 82.8% and 101% | A549/ATCC NSCLC 105% and 104% | 786-0 renal 101% and 102% | COLO 205 colon 114% and 103%

CNc1ccc(Cl)cc1S(=O)(=O)c1ccccc1[N+](=O)[O-]
inactive: NCI-H23 lung 87.9% and 98.3% | NCI-H226 lung 114% and 103% | NCI-H322M lung 89.1% and 91% | HOP-62 NSCLC 147% and 94.8% | NCI-H460 lung 107% and 108% | HOP-92 NSCLC 93% and 100% | NCI-H522 lung 78.3% and 75% | 786-0 renal 116% and 100% | COLO 205 colon 117%

CCOC(C)=N
inactive: NCI-H23 lung 105% | NCI-H226 lung 112% | NCI-H322M lung 146% | HOP-62 NSCLC 101% | NCI-H460 lung 114% | HOP-92 NSCLC 89.7% | A549/ATCC NSCLC 101% | 786-0 renal 100% | COLO 205 colon 122%

Nc1nc(=S)c2[nH]cnc2[nH]1
active: NCI-H460 lung 3.77% and 6.79% | HOP-92 NSCLC -2.57% | COLO 205 colon -27.5% and 7.45%
inactive: NCI-H23 lung 17.6% and 161% | NCI-H226 lung 39% and 37.4% | NCI-H322M lung 39.2% and 85.7% | HOP-62 NSCLC 16.5% and 18%
17.2% (inactive) and 9.97% (active): 786-0 renal

O=C(O)c1cc(=O)[nH]c(=O)[nH]1
inactive: NCI-H226 lung 102% and 95% | NCI-H322M lung 89.8% and 97.5% | HOP-62 NSCLC 115% and 107% | NCI-H460 lung 111% and 91.4% | NCI-H522 lung 89.7% and 18.9% | 786-0 renal 96.5% and 103% | COLO 205 colon 99.6% and 89.3%
104% (inactive) and 4.68% (active): NCI-H23 lung

Cc1cc2ccccc2c2cc3ccccc3cc12
inactive: NCI-H23 lung 94.9% | NCI-H226 lung 68.4% | NCI-H322M lung 85.9% | HOP-62 NSCLC 85.6% | NCI-H460 lung 89.2% | HOP-92 NSCLC 99% | NCI-H522 lung 81% | 786-0 renal 110% | COLO 205 colon 79.4%

COc1cc(NCCCCCNC(C)C)c2ncccc2c1
inactive: NCI-H23 lung 104% and 90.3% | NCI-H226 lung 90.5% and 94% | NCI-H322M lung 82.7% and 104% | HOP-62 NSCLC 87.3% and 92.5% | NCI-H460 lung 103% and 117% | HOP-92 NSCLC 82.5% | A549/ATCC NSCLC 101% and 94.7% | 786-0 renal 94.4% and 89.3% | COLO 205 colon 91.7% and 87.9%

ON=C(C1CCCCC1)C1CCCCC1
inactive: NCI-H23 lung 97.8% | NCI-H226 lung 102% | NCI-H322M lung 93.2% | HOP-62 NSCLC 99.5% | NCI-H460 lung 108% | HOP-92 NSCLC 85.7% | A549/ATCC NSCLC 95.9% | 786-0 renal 99.9% | COLO 205 colon 109%

Cn1c(-c2ccccc2)cc(=O)cc1-c1ccccc1
inactive: NCI-H23 lung 73.8% | NCI-H226 lung 101% | NCI-H322M lung 97% | HOP-62 NSCLC 98.3% | NCI-H460 lung 37.8% | HOP-92 NSCLC 90.3% | 786-0 renal 106% | COLO 205 colon 96.9%

O=C(c1ccc(Cl)cc1)C1C(c2ccccc2)C1[N+](=O)[O-] (configuration not stated)
inactive: NCI-H23 lung 84.6% | NCI-H226 lung 97.2% | NCI-H322M lung 89.8% | HOP-62 NSCLC 98% | NCI-H460 lung 104% | HOP-92 NSCLC 80.9% | A549/ATCC NSCLC 98.6% | 786-0 renal 98.8% | COLO 205 colon 111%

Cc1onc(-c2c(F)cccc2Cl)c1-c1ncc(-c2ccc(Cl)cc2)o1
inactive: NCI-H23 lung 67% and 42.5% | NCI-H226 lung 76.9% and 58.4% | NCI-H322M lung 104% and 57% | HOP-62 NSCLC 78% and 53.4% | HOP-92 NSCLC 34.2% and 73% | A549/ATCC NSCLC 53.1% and 41.4% | 786-0 renal 73.9% and 31.6% | COLO 205 colon 53.5% and 43.6%
29.6% (inactive) and 3.17% (active): NCI-H460 lung

O=C(O)/C=C/C=C/c1ccccc1
inactive: NCI-H23 lung 104% and 99.9% | NCI-H226 lung 99.4% and 100% | NCI-H322M lung 104% and 107% | HOP-62 NSCLC 102% and 105% | NCI-H460 lung 107% and 112% | HOP-92 NSCLC 99.5% and 102% | 786-0 renal 105% and 109% | COLO 205 colon 105% and 113%

O=C1C=CC(n2cc(F)c(=O)[nH]c2=O)O1 (configuration not stated)
inactive: NCI-H23 lung 65.2% | NCI-H226 lung 86% | NCI-H322M lung 67.4% | HOP-62 NSCLC 79.5% | NCI-H460 lung 19.4% | HOP-92 NSCLC 112% | 786-0 renal 70.9% | COLO 205 colon 59.4%

CCN(CC)C(CC(=O)c1ccccc1)C(=O)c1ccccc1 (configuration not stated)
inactive: NCI-H23 lung 102% | NCI-H226 lung 95% | NCI-H322M lung 107% | HOP-62 NSCLC 116% | NCI-H460 lung 106% | HOP-92 NSCLC 93.4% | A549/ATCC NSCLC 102% | 786-0 renal 93.5% | COLO 205 colon 77.8%

Nc1[nH][nH]c(=O)c1N=Nc1ccccc1
inactive: NCI-H23 lung 98.7% and 99% | NCI-H226 lung 106% and 91.8% | NCI-H322M lung 129% and 102% | HOP-62 NSCLC 104% and 105% | NCI-H460 lung 99.8% and 117% | HOP-92 NSCLC 101% | NCI-H522 lung 88.9% and 79.1% | 786-0 renal 113% and 109% | COLO 205 colon 107% and 112%

CC(=O)Oc1cc(C)c(OC(C)=O)c(C)c1C
inactive: NCI-H23 lung 97.3% | NCI-H226 lung 101% | NCI-H322M lung 112% | HOP-62 NSCLC 102% | HOP-92 NSCLC 112% | A549/ATCC NSCLC 107% | 786-0 renal 108% | COLO 205 colon 121%

COCCCNC1=C(C#N)C(=O)NC(c2cccs2)S1 (configuration not stated)
inactive: NCI-H23 lung 104% | NCI-H226 lung 98.4% | NCI-H322M lung 95.4% | HOP-62 NSCLC 99.9% | HOP-92 NSCLC 107% | NCI-H522 lung 127% | A549/ATCC NSCLC 103% | 786-0 renal 106% | COLO 205 colon 110%

NNc1ncnc2cccc(Cl)c12
inactive: NCI-H23 lung 99.9% | NCI-H226 lung 93.1% | NCI-H322M lung 101% | HOP-62 NSCLC 95.3% | HOP-92 NSCLC 79.7% | NCI-H522 lung 84.8% | 786-0 renal 105% | COLO 205 colon 104%

O=[N+]([O-])c1cccc(N=Cc2ccccc2)c1
inactive: NCI-H23 lung 111% | NCI-H226 lung 99.9% | NCI-H322M lung 113% | HOP-62 NSCLC 105% | HOP-92 NSCLC 95.7% | NCI-H522 lung 88.2% | A549/ATCC NSCLC 99.8% | 786-0 renal 105% | COLO 205 colon 118%

CC(=O)Nc1ccc2oc(=O)ccc2c1
inactive: NCI-H23 lung 101% | NCI-H226 lung 96.5% | NCI-H322M lung 101% | HOP-62 NSCLC 96.7% | HOP-92 NSCLC 95% | NCI-H522 lung 93.3% | A549/ATCC NSCLC 102% | 786-0 renal 81.6% | COLO 205 colon 107%

CC(=O)Nc1cscc1NC(C)=O
inactive: NCI-H23 lung 103% | NCI-H226 lung 96.8% | NCI-H322M lung 80.1% | HOP-62 NSCLC 98.2% | HOP-92 NSCLC 112% | NCI-H522 lung 91.3% | A549/ATCC NSCLC 104% | 786-0 renal 101% | COLO 205 colon 100%

N#Cc1c(N)nc2c(c(-c3ccc(Cl)cc3)nn2-c2ccccc2)c1C#N
inactive: NCI-H23 lung 93.7% [100 µM] | NCI-H226 lung 97.1% [100 µM] | NCI-H322M lung 104% [100 µM] | HOP-62 NSCLC 96.1% [100 µM] | HOP-92 NSCLC 90.8% [100 µM] | A549/ATCC NSCLC 94.9% [100 µM] | 786-0 renal 72.2% [100 µM] | COLO 205 colon 117% [100 µM]

CC(=O)Oc1cc(C(C)C)c(OCCN(C)C)cc1C
inactive: NCI-H23 lung 99.8% and 105% | NCI-H226 lung 120% and 103% | NCI-H322M lung 102% and 105% | HOP-62 NSCLC 110% and 97.1% | HOP-92 NSCLC 107% | NCI-H522 lung 112% and 115% | 786-0 renal 99.6% and 104% | COLO 205 colon 114% and 108%

Cc1ccc(C(=O)c2ccc(C)cc2)cc1
inactive: NCI-H23 lung 95.9% and 98.3% | NCI-H226 lung 92.4% and 94.6% | NCI-H322M lung 97.2% and 94.3% | HOP-62 NSCLC 92.5% and 98.4% | HOP-92 NSCLC 59.2% and 73.7% | NCI-H522 lung 89.3% and 93.6% | A549/ATCC NSCLC 87.9% and 101% | 786-0 renal 90.7% and 99.6% | COLO 205 colon 99.7%
